Rows were chosen to be rich in hits. Some 3.4% of all compounds tested hit in one or more screens of this group.
miR122 inh: blocks miR-122 activity in Huh7 sensor cells | Huh7 miR-122 Renilla luciferase sensor, 48 h; neutral wells = 0, positive control = 100 | activation (reporter increase), % at 12.5 µM | actives 0.3% (n = 340,000);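 active means mean replicate activation score at least 90 and every replicate individually at or above 90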;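 further: higher luciferase means less miR-122 activity so hits act as miR-122 inhibitors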
Env fusion inh: blocks HIV Env-driven cell-cell fusion | inhibition, % at 12.3 µM | actives 1.1% (n = 360,000) | HeLa-JRFL Env/CEM21 cell fusion, luciferase;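 active means mean replicate inhibition score of at least 50 and every replicate individually at or above 50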;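 further: 0% = plate neutral controls and 100% = maraviroc near 300 nM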
MITF TRPM1 HTS: MITF TRPM1 promoter activation in melanoma cells; SK-MEL-5 TRPM1-promoter luciferase, 24 h; % of positive control, neutral wells = 0; activation, % at 12.5 µM; actives 0.75% (n = 300,000);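 active means mean activation of at least 80% with every replicate also reaching 80%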;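 further: 0% = neutral control wells and 100% = parthenolide positive control wells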
esBAF inh: inhibitors of esBAF chromatin remodeling in mouse ES cells; Bmi1-luciferase knock-in reporter, 24 h; 100% = twice the neutral-well signal; reporter increase, % at 12.5 µM; actives 2% (n = 350,000); in the data active means activation above about 40%;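 further: 0% = median of the plate's neutral control wells and 100% = double that signal; a rise in the Bmi1 reporter signal indicates esBAF inhibition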
Wnt bcat act: activators of Wnt/beta-catenin signaling; Wnt/beta-catenin reporter cell assay, activator, plate reader; activation, % at 9.35 µM; actives 1.2% (n = 300,000); AID 743398; in the data active means activation above about 30%, passing the limit was not always enough;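 further: 0% = neutral control wells and 100% = positive control wells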
Ring1 derepress: esBAF inhibition confirmed by Ring1 de-repression. shares compounds with esBAF inh. mouse ESC E14, Ring1 mRNA RT-qPCR fold change. fold change at 33 µM. 550 tested, under 10 active;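 active means Ring1 gene expression raised more than 2-fold over untreated cells in both replicates at either tested dose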;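 further: Ring1 transcript normalised to actin housekeeping signal by TaqMan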
esBAF Fgf4 qPCR: esBAF inhibition confirmed by Fgf4 repression; shares compounds with esBAF inh; mouse ESC E14, Fgf4 mRNA qPCR fold change; active compounds read low; Fgf4 expression fold change at 33 µM; actives 4% (n = 550); AID 743177;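 active means Fgf4 expression under 0.8 fold of control in both repeat measurements at one or both tested doses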;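 further: Fgf4 transcript normalised to actin in duplex TaqMan qPCR; cells exposed to compound for 24 h before lysis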
Bmi1 derepress: de-represses Bmi1 in mouse ESCs, confirming esBAF inhibition; mouse ESE14 ES cells, Bmi1 mRNA qPCR fold; active compounds read high; fold change at 33 µM; shares compounds with esBAF inh; AID 743180; 550 tested, under 10 active;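 active means Bmi1 expression fold change above 6 at either tested concentration, seen in replicate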;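 further: higher fold means more Bmi1 de-repression and stronger esBAF inhibition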
A549 cytotox: cytotoxicity in A549 cells; AID 743188; cell viability change % (negative = cytotoxic), % at 25 µM, hits read low; shares compounds with esBAF inh; plate reader; 550 tested, under 10 active; call rule not given here
HepG2 cytotox SP: cytotoxicity in HepG2 cells; shares compounds with esBAF inh; plate reader; active compounds read low; activity change, negative = inhibition, % at 25 µM; actives 4% (n = 550); AID 743189; in the data active means activity change below about -50%
HEK293 cytotox SP: kills or reduces viability of HEK293 cells | shares compounds with esBAF inh | HEK293 cytotoxicity, plate reader | activity change, negative = inhibition, % at 25 µM, hits read low | actives 3% (n = 550) | AID 743190; in the data active means activity change below about -38%, passing the limit was not always enough
Numbers without * were called inactive; ? = inconclusive; nt = not tested or not shown; [ ] = another dose, or the depositor's remark.

SMILES | miR122 inh | Env fusion inh | MITF TRPM1 HTS | esBAF inh | Wnt bcat act | Ring1 derepress | esBAF Fgf4 qPCR | Bmi1 derepress | A549 cytotox | HepG2 cytotox SP | HEK293 cytotox SP
COc1ccc(NC(=O)c2c(F)c(F)c(F)c(F)c2F)cc1Cl | -28 | nt | -1 | -3 | nt | nt | nt | nt | nt | nt | nt
C[C@H](CO)N1C[C@H](C)[C@H](CN(C)C(=O)c2cnccn2)Oc2ncc(/C=C/c3ccccc3)cc2C1=O | 1[16.7 µM] | 5[16.7 µM] | nt | -2 | nt | nt | nt | nt | nt | nt | nt
O=C(Nc1ccc(-c2nc3cc(Cl)ccc3c(=O)o2)cc1)c1ccco1 | 2 | 3 | 3 | nt | -6 | nt | nt | nt | nt | nt | nt
O=S(=O)(c1ccc2ccccc2c1)N1CCN(S(=O)(=O)c2c(F)cccc2F)CC1 | 1 | -115 | 55 | 80* | 22 | 1.1 | ? | 1.3 | -10 | -8 | -5
CCC(=O)c1ccc(N2CCCC2)c(F)c1 | -3 | nt | nt | 57* | nt | 1.1 | 0.91 | 1.4 | -4 | -21 | -11
Oc1[nH]c2ccccc2c1/C=N/c1nccs1 | 1 | nt | 56 | 71* | -2 | 1.4 | 1 | 1.7 | 0 | -40 | -11
COc1cc(/C=C/c2nc3ccccc3c(=O)[nH]2)ccc1OC(F)F | -6 | -67 | ? | 56* | 35* | 1.2 | 1 | 1.5 | -8 | -24 | -1
Cc1onc(-c2ccc3c(c2)OCO3)c1-c1ccc2[nH]ccc2c1 | -2 | -6 | -23 | 9 | -4 | nt | nt | nt | nt | nt | nt

Bioassay records (PubChem)
